# Assay results as given in PubChem BioAssay AID504690 (Sanford-Burnham Center for Chemical Genomics, 2011).
# In all, about 350,000 compounds went through this assay and about 2,700 (0.77%) were called active. The sample holds actives, similar compounds and a random draw of the others, so the mix is not that of the screen. Unmarked numbers belong to inactive results.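 Rule for the calls: active = inhibition reaching at least a set limit at 20 µM in the primary screen (cut at about 59% in these data); inactive = the rest.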
# System: glucose-6-phosphate dehydrogenase-6-phosphogluconolactonase (Plasmodium falciparum 3D7)
# Assay: PfG6PD enzyme inhibitors, primary screen, biochemical, fluorescence intensity, uHTS (AID 504690);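 note: 0% = DMSO wells with substrate and 100% = DMSO wells lacking glucose-6-phosphate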
# Details: PfGluPho enzyme, NADPH resazurin-diaphorase fluorescence; at 20 µM; stronger effect = higher value
row,SMILES,inhibition
1,Cc1cc(=O)n2[nH]c(-c3sccc3-n3c(C)ccc3C)cc2n1,10.7%
2,COc1cc2c(cc1OC)C(C(=O)NCc1ccco1)C1c3ccccc3CCN1C2=O (centres undefined),0.17%
3,COC(=O)/C=C\C(=O)Nc1cccc([N+](=O)[O-])c1,45.2%
4,COC(=O)CCCC1=CC2=CC(=O)C(C)(OC(=O)c3cccs3)C(=O)C2=CN1c1cccc(C#N)c1 (centres undefined),31.5%
5,O=C(Nc1nncs1)c1cccc(S(=O)(=O)N2CCCCC2)c1,-40.8%
6,Cc1noc(C)c1C(=O)OC(C)C(=O)Nc1ccc2c(c1)OCO2 (centres undefined),7.92%
7,O=C(N/N=C\c1cccnc1)c1cc(-c2ccccc2)nc2c(Cl)cccc12,8.75%
8,COc1ccc(Cl)cc1NC(=O)CN(C)C(=O)c1cc2ccccc2cc1OC,11.4%
9,CCc1cccc(C)c1NS(=O)(=O)c1cc(Br)cnc1N,-9.37%
10,COC(=O)C(C(=O)Nc1cccc(Cl)c1C)C1CCCC1 (centres undefined),5.12%
11,COc1ccc(-c2c(C)cc3oc(=O)cc(-c4ccccc4)c3c2C)cc1C=O,1.07%
12,CCOc1ccccc1/C=N/NC(=O)CNC(=O)COc1ccccc1,120% (active)
13,CC(C)(C)n1ncc2c(=O)n(Cc3c(Cl)cccc3Br)cnc21,-2.98%
14,O=c1[nH]c2ccccc2s1,5.6%
15,CCN1CCN(CCNC(=O)c2ccc3c(c2)NC(=O)/C(=C\c2cccc(Cl)c2)S3)CC1,2.78%
16,O=C(Nc1c(Cl)cccc1Cl)C1CCC1,-12.1%
17,Cc1ccc2nc(-c3ccc(Br)cc3)cn2c1,91.8% (active)
18,O=C(Nc1ccc2ccccc2c1[N+](=O)[O-])c1ccccc1,33.8%
19,COc1cccc(C(=O)Nc2nnc(S(=O)(=O)N3CCCCC3)s2)c1,112% (active)
20,CC(=O)Nc1ccc2c3c(ccc([N+](=O)[O-])c13)CC2,1.79%
21,CC(C)CCC(=O)Nc1cc(S(=O)(=O)N2CCOCC2)ccc1N1CCCC1,10.5%
22,COc1ccc([N+](=O)[O-])cc1N(CC(O)Cn1nnc2ccccc21)S(=O)(=O)c1ccc(C)cc1 (centres undefined),-4.47%
23,NC(=O)c1c(Nc2nc3c(F)cccc3s2)sc2c1CCCC2,63.4% (active)
24,COc1ccccc1C(=O)N/C(=C/c1ccco1)C(=O)Nc1ccc(C(=O)O)cc1,7.16%

row,SMILES,inhibition
1,O=C(Nc1nnc(S(=O)(=O)N2CCOCC2)s1)c1cccc(Br)c1,103% (active)
2,COc1cccc(-n2c(=S)[nH]c3c(oc4ccccc43)c2=O)c1,23.4%
3,C/C=C/c1ccc(OCC(=O)OCC(=O)Nc2c(C)nn(-c3ccccc3)c2C)c(OC)c1,-4.73%
4,Fc1cccc(CSc2nnc3ccc(-c4ccncc4)nn23)c1,1.54%
5,COc1ccccc1-n1c(SCC(=O)Nc2ccc(Cl)cc2)nc(O)c(Cc2ccccc2)c1=O,-30.4%
6,O=C(O)C1CCN(C(=O)OCc2ccccc2)CC1,-0.22%
7,CCCNc1c(N)c(=O)c1=O,-14.2%
8,COc1ccccc1N1CCN(c2nc(C)cc(=O)[nH]2)CC1,15.1%
9,O=C(NCCc1ccccc1)C(=O)NCC1OCCN1S(=O)(=O)c1cccs1 (centres undefined),-3.06%
10,COCC(C)NC(=O)CSc1nc2nn(-c3ccccc3)c(=O)c-2c2n1CCCCC2 (centres undefined),-8.52%
11,Oc1c(C=Nc2cccc3nsnc23)ccc2ccccc12,64.6% (active)
12,CCOC(=O)C1C(=O)OC2(CCCC2)C1C(=O)OCC (centres undefined),-2.05%
13,COc1cccc(-n2c(=S)sc3c(=O)n(-c4ccccc4C)c(SCC(=O)O)nc32)c1,-2.42%
14,CC1(OC(=O)CCc2ccccc2)C(=O)C=C2C=C(c3ccc(C#N)cc3)N(CCc3ccccn3)C=C2C1=O (centres undefined),44.1%
15,FC(F)(F)c1cccc(-c2cc3ccccc3nc2N2CCCC2)c1,13.8%
16,NC(=O)CN1CCCC1c1ccc2c(c1)OCCO2 (centres undefined),7.24%
17,COc1ccc(OC)c(-n2cc3c(=O)n(C)c(=O)n(C)c3c2)c1,17.5%
18,COc1ccc(OCc2n[nH]c(=S)n2N)cc1,71.3% (active)
19,O=C(CC1Oc2ccccc2NC1=O)NCCCN1CCN(Cc2ccccc2)CC1 (centres undefined),17.8%
20,NC(=O)c1cc(-c2cccnc2)nc2ccc(Br)cc12,14.2%
21,Cc1ccc(S(=O)(=O)N2C[C@H]3C(=O)C[C@@H](c4cccc5ccccc45)N(S(=O)(=O)c4ccc(C)cc4)[C@H]3C[C@H]2c2ccc(Cl)cc2)cc1,7.92%
22,CC(C)C[C@@H](NC(=O)[C@H]1CCCN1C(=O)Cc1ccccc1)C(N)=O,-7.04%
23,O=C(NC12CC3CC(CC(C3)C1)C2)N1CCCC(CO)C1 (centres undefined),-9.02%
24,O=C(NCCOc1ccccc1)c1ccccc1F,-13.3%

row,SMILES,inhibition
1,Cc1ccc2c(c1)NCC(C(=O)NC1CCC(C)CC1)O2 (centres undefined),18.8%
2,COc1ccc(C(=O)OC(C)C(=O)NC2CCCC2)cc1S(=O)(=O)N1CCOCC1 (centres undefined),-8.93%
3,NC(=O)c1c(NC(=O)CSc2nnc(-c3ccco3)n2N)sc2c1CCCC2,7.61%
4,Cc1cc(C)n2nc(CNS(=O)(=O)c3c(F)c(F)c(F)c(F)c3F)nc2n1,-12.8%
5,COc1ccc(C(=O)Nc2sc(C)c(C)c2CN2CCOCC2)cc1,3.12%
6,CC1CCCCC1NC(=O)CSc1nnc(N)s1 (centres undefined),-8.21%
7,C=CCOc1ccccc1/C=N/NC(=O)Cc1ccccc1,4.68%
8,Cc1ccc(OCC(=O)Nc2ccccc2Sc2ccc(Cl)cc2)c([N+](=O)[O-])n1,99.2% (active)
9,COc1ccccc1Cn1c(C)nnc1-c1cnn(C)c1N,-9.47%
10,COc1ccc2cc(-c3[nH]ncc3CNCCn3nc(C)cc3C)ccc2c1,-4.25%
11,O=C(OCC(=O)N1CCCCC1)c1ccc(OC(F)(F)F)cc1,-6.53%
12,CN(C(=O)c1cccc(NC(=O)Cc2cccc(NC(=O)C3CCCN(C(=O)C4CC4)C3)c2)c1)C1CCC1 (centres undefined),13.5%
13,O=[N+]([O-])c1c(NCCO)cc(Sc2nc3ccccc3s2)c2nonc12,89.2% (active)
14,Cn1sc(=O)c2cc(S(=O)(=O)NC3CC3)ccc21,66.3% (active)
15,O=C(Nc1cccc(Cl)c1)c1cc(S(=O)(=O)N2CCCCC2)c[nH]1,-8.02%
16,CCOC(=O)c1sc(NC(=O)CSc2nc(C)cc(C(F)(F)F)n2)c(C#N)c1C,60.4% (active)
17,Cc1ccc(-n2nc(C)c(/C=N/NC(=O)c3cccs3)c2Cl)cc1,18.2%
18,COc1ccc(NC(=O)COC(=O)CNC(=O)C2CCCCC2)cc1,-2.97%
19,Cc1ccc(C(=O)OCC(=O)Nc2ccc(Cl)cn2)cc1S(=O)(=O)N1CCOCC1,-1.58%
20,Cc1cc(C)c2[nH]c(=O)c(CN(Cc3ccccc3)C(=S)NCCCN(C)C)cc2c1,-9.85%
21,COC(=O)CCCC1=CC2=CC(=O)C(C)(OC(=O)c3cccs3)C(=O)C2=CN1CC(C)C (centres undefined),61.6% (active)
22,Cc1c(-c2ccccc2)n[nH]c1C(=O)N=Nc1c(O)[nH]c2ccccc12,88.8% (active)
23,CCc1c(C)[nH]c(=S)c(C#N)c1C,60.6% (active)
24,O=C(O)C(=Cc1ccc([N+](=O)[O-])cc1)CCc1ccccc1,-27.5%

row,SMILES,inhibition
1,COc1ccc(Cl)cc1NC(=O)COc1ccc2c(c1)OCO2,-7.15%
2,O=S(=O)(NCC1CCCO1)c1ccc2ccccc2c1 (centres undefined),-2.51%
3,Cc1ccc(C(=O)/C=C/c2c(C)nn(-c3ccccc3)c2Cl)cc1,71.4% (active)
4,CN(C)C(=O)N=NC(=O)N(C)C,62.4% (active)
5,Cc1ccccc1Nc1c([N+](=O)[O-])ccc2nonc12,-0.06%
6,O=C(CN1CCN(c2ccc(F)cc2)CC1)Nc1cccc(C(F)(F)F)c1,12.7%
7,O=C(Nc1ncccc1O)c1ccc(C(=O)c2ccccc2)cc1,-5.63%
8,O=C(c1ccc(NS(=O)(=O)c2ccc3[nH]c(=O)[nH]c3c2)cc1)N1CCCCC1,-7.11%
9,COc1cccc(-n2c(=S)sc3c(=O)n(-c4ccccc4OC)c(SCC4OCCO4)nc32)c1,22.9%
10,COc1ccc(Cl)cc1NC(=O)CN(C)C(=O)CNC(=O)C12CC3CC(CC(C3)C1)C2,-2.93%
11,CN1CCc2nc(SC(C(=O)O)c3ccccc3)c(C#N)c(-c3cccs3)c2C1 (centres undefined),33.9%
12,Cc1csc(=O)n1CC(=O)Nc1ccc(S(C)(=O)=O)cc1,1.5%
13,COC(=O)c1ccc(OCC(=O)NC(C)(C)C)cc1,3.26%
14,CC(=O)Nc1ccc(NC(=O)CCN2C(=O)C3CC=CCC3C2=O)cc1 (centres undefined),-13%
15,COc1c(O)ccc2c1CN1CCc3cc4c(cc3C1C2)OCO4 (centres undefined),75.1% (active)
16,O=C(NC(=O)c1cc(OCC(F)(F)F)ccc1OCC(F)(F)F)Nc1ccccc1,15.2%
17,COc1cccc(C(=O)Nc2nnc(S(=O)(=O)N3CCOCC3)s2)c1,97.7% (active)
18,CN1CCN(c2ccc(NC(=O)c3ccc4c(c3)OCCO4)cc2Cl)CC1,68.3% (active)
19,COc1cccc(C(=O)Nc2c3c(nn2-c2cccc(C)c2C)CS(=O)(=O)C3)c1OC,8.42%
20,CCc1ccccc1NC(=O)CN(C)C(=O)COc1ccc(C)nc1[N+](=O)[O-],-20.3%
21,COC(C[C@@H](O)C[C@@H](O)[C@H](C)OCc1ccccc1)OC,10.8%
22,CN1CCN(c2ccc(NC(=O)c3cc(Cl)c4c(c3)OCCO4)cc2)CC1,-0.01%
